The results in this text go back to the supplement of paper PMC8728848.

Common to all, as to assay: glycan array binding signal (z-score within array); higher = stronger binding
What all share (conditions): glycan notation: IUPAC condensed, linker removed

Experiment [1] deals with Fuc(a1-3)[Gal(b1-4)]GlcNAc. In outline:
(§1)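 From the Consortium for Functional Glycomics database, 3228 arrays were curated, keeping only those whose protein sequence was available. Binding is given as a within-array Z-score averaged across arrays sharing a protein sequence and across linkers. Negative Z-scores can be read as non-binding.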

For experiment [2], the target named is Fuc(a1-3)[Gal3S(b1-4)]GlcNAc. The essentials:
as §1

The target in another experiment is Gal(a1-2)Gal. The essentials:
as §1

The target in the next experiment is Gal(b1-2)Gal. The essentials: as §1
Experiment [3] concerns the target Gal3S(b1-3)[Fuc(a1-4)]GlcNAc. The essentials: as §1
In a further experiment the target is Glc(b1-4)Glc. The essentials: as §1
Experiment [4] addresses GlcNAc(a1-6)Gal(b1-4)GlcNAc. In outline:
as §1

For a further experiment, the target named is GlcNAc(b1-3)GalNAc. In outline: as §1
The target in experiment [5] is GlcNAc(b1-4)[GlcNAc(b1-6)]GalNAc. The essentials: as §1
Experiment [6] has as its target Man(a1-2)Man(a1-2)Man(a1-3)[Man(a1-2)Man(a1-3)[Man(a1-2)Man(a1-6)]Man(a1-6)]Man(b1-4)GlcNAc(b1-4)GlcNAc. In outline: as §1
Experiment [7] has as its target Man(a1-2)Man(a1-2)Man(a1-3)[Man(a1-2)Man(a1-6)[Man(a1-3)]Man(a1-6)]Man(b1-4)GlcNAc(b1-4)GlcNAc. The essentials: as §1
For experiment [8], the target named is Man(a1-2)Man(a1-3)[Man(a1-6)]Man(a1-6)[Man(a1-2)Man(a1-3)]Man(b1-4)GlcNAc(b1-4)GlcNAc. The essentials: as §1
Experiment [9] addresses Man(a1-3)[Man(a1-6)]Man(a1-6)[Man(a1-3)]Man(b1-4)GlcNAc(b1-4)GlcNAc. In outline: as §1
Experiment [10] addresses Man(a1-3)[Man(a1-6)]Man(b1-4)GlcNAc(b1-4)GlcNAc. The essentials:
as §1

The target of experiment [11] is Neu5Ac(a2-3)Gal(b1-3)[Fuc(a1-4)]GlcNAc. In outline: as §1
Experiment [12] concerns the target Neu5Ac(a2-3)[GalNAc(b1-4)]Gal(b1-4)Glc. In outline: as §1
For experiment [13], the target named is Neu5Ac(a2-6)GalNAc(b1-4)GlcNAc. The essentials:
as §1

Experiment [14] addresses Neu5Ac(a2-8)Neu5Ac(a2-3)[GalNAc(b1-4)]Gal(b1-4)Glc. In outline:
as §1

The entries come from a sample that favours the strongest signals as a whole.

B1: FBG2 (Homo sapiens), Q9NRD1 (protein)
chain: MDAPHSKAALDSINELPENILLELFTHVPARQLLLNCRLVCSLWRDLIDLMTLWKRKCLREGFITKDWDQPVADWKIFYFLRSLHRNLLRNPCAEEDMFAWQIDFNGGDRWKVESLPGAHGTDFPDPKVKKYFVTSYEMCLKSQLVDLVAEGYWEELLDTFRPDIVVKDWFAARADCGCTYQLKVQLASADYFVLASFEPPPVTIQQWNNATWTEVSYTFSDYPRGVRYILFQHGGRDTQYWAGWYGPRVTNSSIVVSPKMTRNQASSEAQPGQKHGQEEAAQSPYRAVVQIFPPPVTIQQWNNATWTEVSYTFSDYPRGVRYILFQHGGRDTQYWAGWYGPRVTNSSIVVSPKMTRNQASSEAQPGQKHGQEEAAQSPYRAVVQI
With B1, the “glycan array binding signal (z-score)” value in experiment [1] was -0.537; in [2] it was -0.236; with Gal(a1-2)Gal, -0.526; with Gal(b1-2)Gal it was -0.363; in experiment [3] it was 1.01; with Glc(b1-4)Glc, -0.116. For the same molecule, the “glycan array binding signal (z-score)” value is -0.895 in experiment [4]; -0.923 with GlcNAc(b1-3)GalNAc; -0.787 in experiment [5]; 3.27 in [6]; 3.69 in [7]; 3.61 in experiment [8]. The “glycan array binding signal (z-score)” value was 4.08 in [9]; 3.91 in experiment [10]; -0.752 in [11]; -0.116 in experiment [12]; -0.582 in experiment [13]; -0.018 in experiment [14].
